Measured values from PubChem BioAssay (NCATS).
Results filed as inconclusive are left out. Entries that show only a call come without a potency. Values without a mark were called inactive. Active and inactive are the calls of the source. The call rests on the fitted dose curve; in most records, active means well fitted inhibition curve with a large enough effect; inconclusive means small, poorly fitted or top-dose-only effect; inactive means flat fitted curve, though single readings scatter.

How the values were obtained:
[1] = qHTS profiling for inhibitors of Plasmodium falciparum proliferation (AID 504749); on all read-outs here: nearly all actives have a fitted effect of over 60% in size; conditions: P. falciparum in erythrocytes, SYBR Green DNA, 72 h; for activity, negative = inhibition: at 28.7 µM (top of the series)
Procedure, shortened: (§1)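 SYBR Green fluorescence of parasite DNA, read after lysis and overnight dark incubation, measured growth over 72 h in erythrocyte culture at 0.3% parasitemia and 2.5% hematocrit. Data normalised to DMSO and 0.29 uM artemisinin, with plate-drift correction.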

3D7 = assay: as above; conditions: P. falciparum in erythrocytes, SYBR Green DNA, 72 h; series mostly up to 28.7 µM
Procedure, shortened: as §1

7G8 = assay: as above; conditions: P. falciparum in erythrocytes, SYBR Green DNA, 72 h; series mostly up to 28.7 µM
Procedure, shortened: as §1

AA1029 = assay: as above; conditions: P. falciparum in erythrocytes, SYBR Green DNA, 72 h; series mostly up to 28.7 µM
Procedure, shortened: as §1

AS120 = assay: as above; conditions: P. falciparum in erythrocytes, SYBR Green DNA, 72 h; series mostly up to 28.7 µM
Procedure, shortened: as §1

ATS189 = assay: as above; conditions: P. falciparum in erythrocytes, SYBR Green DNA, 72 h; series mostly up to 28.7 µM
Procedure, shortened: as §1

ATS95 = assay: as above; conditions: P. falciparum in erythrocytes, SYBR Green DNA, 72 h; series mostly up to 28.7 µM
Procedure, shortened: as §1

C2A = assay: as above; conditions: P. falciparum in erythrocytes, SYBR Green DNA, 72 h; series mostly up to 28.7 µM
Procedure, shortened: as §1

CP185 = assay: as above; conditions: P. falciparum in erythrocytes, SYBR Green DNA, 72 h; series mostly up to 28.7 µM
Procedure, shortened: as §1

CP191 = assay: as above; conditions: P. falciparum in erythrocytes, SYBR Green DNA, 72 h; series mostly up to 28.7 µM
Procedure, shortened: as §1

CP194 = assay: as above; conditions: P. falciparum in erythrocytes, SYBR Green DNA, 72 h; series mostly up to 28.7 µM
Procedure, shortened: as §1

CP192 = assay: as above; conditions: P. falciparum in erythrocytes, SYBR Green DNA, 72 h; series mostly up to 28.7 µM
Procedure, shortened: as §1
Potency means the concentration at half of the fitted maximal effect.

SMILES	Potency ([1]; parasite line A)	Potency ([1]; parasite line B)	Potency (3D7)	Potency (7G8)	Potency (AA1029)	Potency (AS120)	Potency (ATS189)	Potency (ATS95)	Potency (C2A)	Potency (CP185)	Potency (CP191)	Potency (CP194)	activity, negative = inhibition ([1]; parasite line A)	activity, negative = inhibition ([1]; parasite line B)	Potency (CP192)
COc1cc(NCCCC(C)N)c2ncccc2c1 (configuration not stated)	2 µM (active)	0.891 µM (active)	2 µM (active)	0.224 µM (active)	12.6 µM (active)	3.16 µM (active)	11.2 µM (active)	11.2 µM (active)	10 µM (active)	11.2 µM (active)	5.01 µM (active)	7.57 µM (active)	–	–	–
Cc1cc(C)c(NC(=O)C[C@H](CC(=O)O)c2cccc3ccccc23)c(C(=O)N2CCC3(CCCC3)CC2)c1	–	–	inactive	–	inactive	inactive	inactive	inactive	inactive	inactive	inactive	inactive	4.74%	-1.81%	inactive
CC(=O)[O][Al][O]C(C)=O	–	–	inactive	inactive	inactive	inactive	inactive	inactive	inactive	inactive	inactive	inactive	4.56%	3.22%	–
C[C@H](N)C(=O)N[C@@H](C)P(=O)(O)O	–	–	inactive	inactive	inactive	inactive	inactive	inactive	inactive	inactive	inactive	inactive	12.4%	10.4%	inactive
[O]=[Bi][O][Bi]=[O]	–	–	inactive	inactive	inactive	inactive	inactive	inactive	inactive	inactive	inactive	inactive	0.672%	4.28%	inactive
O=P(O)(O)CP(=O)(O)O	–	–	inactive	inactive	inactive	inactive	inactive	inactive	inactive	–	–	inactive	11.8%	12.6%	inactive
O=C(CCCCCCCCCCCCC1CCCC1)Nc1ccc(S(=O)(=O)c2ccc(NC(=O)CCCCCCCCCCCCC3CCCC3)cc2)cc1	–	–	inactive	inactive	inactive	inactive	inactive	inactive	inactive	inactive	inactive	inactive	-2.51%	13.1%	inactive
FC(F)(F)C(F)(F)C(F)(F)C(F)(F)C(F)(F)C(F)(F)F	–	–	inactive	inactive	inactive	inactive	inactive	inactive	inactive	inactive	inactive	inactive	2.24%	2.03%	inactive
CCN(CC)CCCC(C)Nc1cc(/C=C/c2ccccc2Cl)nc2cc(Cl)ccc12 (configuration not stated)	1.78 µM (active)	2 µM (active)	1.41 µM (active)	0.794 µM (active)	2.24 µM (active)	2 µM (active)	3.55 µM (active)	2.51 µM (active)	1.12 µM (active)	2.82 µM (active)	1.26 µM (active)	12 µM (active)	–	–	–
CN(C)CCCSc1ccccc1NC(=O)/C=C/c1ccccc1	–	–	inactive	inactive	–	inactive	inactive	inactive	inactive	inactive	inactive	inactive	13.3%	3.42%	inactive
NC(=S)N=Nc1ccc(NN=C(N)N)cc1	10 µM (active)	10 µM (active)	12.6 µM (active)	10 µM (active)	12.6 µM (active)	12.6 µM (active)	10 µM (active)	10 µM (active)	5.62 µM (active)	11.2 µM (active)	4.47 µM (active)	7.57 µM (active)	–	–	8.49 µM (active)
CCC(=O)c1ccc2c(c1)N(CCCN1CCN(CCO)CC1)c1ccccc1S2	10 µM (active)	11.2 µM (active)	10 µM (active)	11.2 µM (active)	12.6 µM (active)	12.6 µM (active)	12.6 µM (active)	–	–	–	5.62 µM (active)	–	–	–	–
O=S(=O)(O)CCCS(=O)(=O)O	–	–	inactive	inactive	inactive	inactive	inactive	inactive	inactive	inactive	inactive	inactive	-6.14%	2.06%	inactive
C=CCCCCCCCCC(=O)OC	–	–	inactive	–	inactive	inactive	inactive	inactive	inactive	inactive	inactive	inactive	-4.4%	10.1%	inactive
CC(=O)Oc1cccc2c1C(=O)c1c(OC(C)=O)cc(C(=O)O)cc1C2=O	–	–	inactive	inactive	inactive	inactive	inactive	inactive	inactive	inactive	inactive	inactive	–	-5.47%	inactive
N=C(N)c1ccc(/C=C/c2ccc(C(=N)N)cc2O)cc1	8.91 µM (active)	10 µM (active)	–	3.98 µM (active)	10 µM (active)	12.6 µM (active)	–	10 µM (active)	3.98 µM (active)	10 µM (active)	1.41 µM (active)	6.01 µM (active)	–	–	5.36 µM (active)
